In PubChem BioAssay (NCI) one finds growth data, which are given here for eight molecules.

This is part of a sample that, as a whole, favours compounds with a hit. Of some 83,000 tested, about 20% had one in any assay.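 Interpretation: 100, growth as untreated; towards 0, rising growth inhibition; 0, no net growth; 0 to -100, cell death. Compounds scoring below 10 were considered active.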 Unmarked numbers belong to inactive results. Calls of active or inactive are those of the source.

Some test systems named below: SR leukemia; RPMI-8226 leukemia; OVCAR-8 ovarian; OVCAR-5 ovarian; OVCAR-4 ovarian; SK-OV-3 ovarian; IGROV1 ovarian; OVCAR-3 ovarian; HS 578T breast; NCI/ADR-RES ovarian; T-47D breast; BT-549 breast; MDA-MB-435 melanoma; SW-620 colon; MCF7 breast; HCT-116 colon; HCC-2998 colon; KM12 colon.
What all share (assay): NCI-60 one-dose screen, 48 h (100 = growth as untreated, 0 = no growth, -100 = all killed)
What all share (details): 10 µM unless noted

Regarding `COc1ccc(C2C3=C(COC3=O)N(CCO)c3cc4c(cc32)OCCO4)cc1OC` (centres undefined), the growth in the test on SR leukemia was 16.8%; in the test on RPMI-8226 leukemia, 28.5%; in the test with OVCAR-8 ovarian, 53.3%; in the test with OVCAR-5 ovarian, 67.1%; in the test with OVCAR-4 ovarian, 41.3%; in the test with SK-OV-3 ovarian, 29.2%. Further, the growth is 37.1% in the test on IGROV1 ovarian; -37% (active) in the test on OVCAR-3 ovarian; -11.4% (active) in the test with HS 578T breast; 65.4% in the test on NCI/ADR-RES ovarian; 25.9% in the test on T-47D breast; 53.9% in the test with BT-549 breast. In addition, the growth is -44.1% (active) in the test on MDA-MB-435 melanoma; 13.2% in the test with SW-620 colon; 15.9% in the test with MCF7 breast; 18.2% with HCT-116 colon; 48.7% with HCC-2998 colon; 23.2% with KM12 colon.

With `Cc1nc2sc(C(=O)Nc3cccc(Cl)c3)c(N)c2cc1C(O)c1ccccc1` (centres undefined), the growth in the test on SR leukemia is 8.06% (active); in the test with RPMI-8226 leukemia, 11.3%; in the test on OVCAR-8 ovarian, 19%; with OVCAR-5 ovarian it was 41.4%; in the test with OVCAR-4 ovarian, 71.6%; in the test on SK-OV-3 ovarian it was 40.6%. In addition, the growth in the test with IGROV1 ovarian was 28.7%; with OVCAR-3 ovarian it was 6.3% (active); with HS 578T breast, 19%; in the test on NCI/ADR-RES ovarian, 5.21% (active); in the test on T-47D breast, 50.6%; with BT-549 breast, 52.6%. In addition, the growth in the test with MDA-MB-435 melanoma was 5.16% (active); in the test on SW-620 colon it was 33.1%; with MCF7 breast, 21.9%; in the test with HCT-116 colon, 13.9%; in the test on HCC-2998 colon, 17.8%; in the test on KM12 colon, 18.3%.

For `CCN(CC)CCNC(=O)c1ccc(-c2nc3ccc4[nH]ncc4c3c3c2CCCC3)cc1`, the growth with SR leukemia was 6.02% (active); with RPMI-8226 leukemia, 52.1%; with OVCAR-8 ovarian, 59%; in the test with OVCAR-5 ovarian it was 87.3%; in the test on OVCAR-4 ovarian, 76.1%; in the test on SK-OV-3 ovarian it was 44.1%. Further, the growth in the test with IGROV1 ovarian is 35.3%; with OVCAR-3 ovarian, 78.4%; with HS 578T breast it was 41.6%; with NCI/ADR-RES ovarian, 70.9%; with T-47D breast, 44.6%; in the test on BT-549 breast, 59.5%. Moreover, the growth with MDA-MB-435 melanoma was 42.9%; with SW-620 colon it was 28.4%; with MCF7 breast, 62.4%; with HCT-116 colon it was 24.1%; with HCC-2998 colon, 84.3%; in the test with KM12 colon it was 46.2%.

As to `Cn1cc(-c2nc(-c3c[nH]c4ccncc34)cs2)c2cc(Br)ccc21`, the growth with SR leukemia is -23.6% (active); in the test with RPMI-8226 leukemia, -38% (active); with OVCAR-8 ovarian, -53.2% (active); in the test with OVCAR-5 ovarian, -94.1% (active); in the test on OVCAR-4 ovarian it was -71% (active); in the test with SK-OV-3 ovarian it was 40.8%. Moreover, the growth was -82.8% (active) with IGROV1 ovarian; -92.5% (active) in the test with OVCAR-3 ovarian; -44% (active) in the test on HS 578T breast; -57.6% (active) in the test on NCI/ADR-RES ovarian; -54.1% (active) in the test with T-47D breast; 84.2% in the test on BT-549 breast. Besides, the growth in the test on MDA-MB-435 melanoma was -81.4% (active); in the test with SW-620 colon, -71.8% (active); with MCF7 breast, -72.4% (active); in the test on HCT-116 colon, -89.7% (active); in the test on HCC-2998 colon it was -68.9% (active); in the test with KM12 colon it was -83.8% (active).

Turning to `N#Cc1nc(-c2ccc(F)cc2)oc1S(=O)(=O)N1CCN(c2ccc(F)cc2)CC1`, the growth was 6.45% (active) in the test on SR leukemia; 46.5% in the test with RPMI-8226 leukemia; 71.4% in the test on OVCAR-8 ovarian; 111% with OVCAR-5 ovarian; 105% in the test with OVCAR-4 ovarian; 118% with SK-OV-3 ovarian. Also, the growth in the test on IGROV1 ovarian was 76%; with OVCAR-3 ovarian it was 91%; in the test with HS 578T breast, 107%; in the test with NCI/ADR-RES ovarian it was 94.7%; in the test on T-47D breast, 85.8%; in the test on BT-549 breast, 103%. The growth with MDA-MB-435 melanoma was 86.8%; with SW-620 colon, 19%; in the test with MCF7 breast, 40.9%; in the test on HCT-116 colon, 46.7%; with HCC-2998 colon it was 109%; with KM12 colon, 102%.

Regarding `C=CC1(C)C(O[Si](C)(C)C(C)(C)C)CC2C3OC(=O)NC31c1cccc3c1[C@H](C(=O)N3C)C2(C)C` (some centres undefined), the growth was 24.4% in the test on SR leukemia; 7.41% (active) in the test with RPMI-8226 leukemia; 55.1% with OVCAR-8 ovarian; 75.8% in the test on OVCAR-5 ovarian; 55.1% with OVCAR-4 ovarian; 86.6% with SK-OV-3 ovarian. Further, the growth in the test on IGROV1 ovarian was 80.9%; with OVCAR-3 ovarian, 52.7%; in the test with HS 578T breast, 79.2%; in the test with NCI/ADR-RES ovarian, 60.5%; with T-47D breast, 23.8%; with BT-549 breast, 53.8%. Moreover, the growth in the test on MDA-MB-435 melanoma was 56.2%; with SW-620 colon, 64.6%; with MCF7 breast it was 27.7%; in the test with HCT-116 colon it was 38.6%; in the test on HCC-2998 colon it was 69.1%; with KM12 colon, 50.5%.

Consider `N=c1sc(Cc2cc(Cl)ccc2Cl)cn1CC(=O)c1ccccc1`, for which the growth in the test on SR leukemia was 27.4%; in the test with RPMI-8226 leukemia it was 70.4%; with OVCAR-8 ovarian, 62.6%; with OVCAR-5 ovarian it was 47.8%; in the test with OVCAR-4 ovarian, 56.5%; with SK-OV-3 ovarian it was 67.9%. Besides, the growth in the test with IGROV1 ovarian is 35.6%; with OVCAR-3 ovarian, 45.4%; in the test on HS 578T breast, 59.2%; in the test with NCI/ADR-RES ovarian, 36%; in the test with T-47D breast, 38.3%; in the test with BT-549 breast it was 68.8%. The growth is -41.5% (active) in the test with MDA-MB-435 melanoma; 21.2% in the test with SW-620 colon; 32.3% with MCF7 breast; 26.1% in the test with HCT-116 colon; 31.6% with HCC-2998 colon; 16.1% with KM12 colon.

Take `C=C1C(=O)O[C@H]2[C@H]1CC/C(Cn1cc(-c3cc(C(F)(F)F)cc(C(F)(F)F)c3)nn1)=C\CC[C@@]1(C)O[C@@H]21`: the growth in the test on SR leukemia is -48.5% (active); in the test on RPMI-8226 leukemia it was -31.4% (active); with OVCAR-8 ovarian, -85.7% (active); in the test with OVCAR-5 ovarian, -69.4% (active); in the test with OVCAR-4 ovarian it was -95.1% (active); with SK-OV-3 ovarian, -89.5% (active). In addition, the growth with IGROV1 ovarian was -78.6% (active); with OVCAR-3 ovarian, -92.7% (active); in the test with HS 578T breast it was -30.5% (active); in the test with NCI/ADR-RES ovarian it was -35.7% (active); in the test on T-47D breast it was -60.6% (active); with BT-549 breast, -78% (active). For the same molecule, the growth in the test with MDA-MB-435 melanoma is -81.7% (active); in the test with SW-620 colon, -35.8% (active); in the test with MCF7 breast it was -67.6% (active); with HCT-116 colon, -87.2% (active); in the test with HCC-2998 colon, -87.4% (active); in the test on KM12 colon it was -77.1% (active).
